PubChem BioAssay
Active and inactive are the calls of the source. Unless noted, how the calls were made is not given here.

Assays:
[1] = test system: Wnt5a (protein binding on small-molecule microarray); assay: small molecules binding Wnt5a protein – biophysical, small-molecule microarray, 635/667 nm fluorescence, primary screen (AID 1142); conditions: 635 nm fluorescence, higher = more signal;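 further: fluorescence read at 667 nm with signal to noise per printed feature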
[2] = ATP-based viability of Huh7 replicon cells – cell-based, CellTiter-Glo luminescence, basal, 48 h, cytotoxicity control for HCV replication inhibitor project, primary screen (AID 1143); conditions: higher = more signal, called active from +8 up or from −8 down;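 further: Huh7 hepatoma cells carrying a hepatitis C replication reporter with no stimulus; test concentration not given here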
[3] = Pseudomonas biofilm growth suppression – PAO1 strain, BacTiter-Glo luminescence, LB-PBS, primary screen (AID 1144); conditions: P. aeruginosa PAO1 biofilm, 12 h, higher = more signal
[4] = basal CRE-LacZ reporter activity in PC12 – cell-based, unstimulated, primary screen (AID 1145); conditions: no forskolin, luminescence, 4.5 h, higher = more signal, called active from +8 up or from −8 down
[5] = forskolin-driven CRE-LacZ activity in PC12 – cell-based, CRE-LacZ reporter, forskolin-stimulated, primary screen (AID 1146); conditions: luminescence, 4.5 h, higher = more signal, called active from +8 up or from −8 down;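 further: PC12 cells with 6xCRE LacZ reporter stimulated by forskolin 10 µM; beta-galactosidase reporter signal reflecting CREB driven transcription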
[6] = target: Streptavidin (Streptomyces avidinii) (UniProt P22629); assay: compounds binding control protein streptavidin – biophysical, small-molecule microarray, 635/667 nm fluorescence, artefact control for SMM compound annotation, primary screen (AID 1147); conditions: higher = more signal;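 further: signal reflects streptavidin binding to arrayed compounds as a control protein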
[7] = probe aInhba binding on compound microarray – biochemical, small-molecule microarray, 635/667 nm fluorescence, primary screen (AID 1148); conditions: higher = more signal;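 further: score merges 667nm spot fluorescence with signal-to-noise for antibody binding to printed compounds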
Torsin-1A (Homo sapiens) [8] = target: Torsin-1A (Homo sapiens) (UniProt O14656); assay: TOR1A wild-type binding on microarray – cell lysate, small-molecule microarray, lysate, 635/667 nm, primary screen (AID 1149); conditions: COS7 hTOR1A-WT lysate, 635 nm fluorescence, higher = more signal
Torsin-1A (Homo sapiens) [9] = target: Torsin-1A (Homo sapiens) (UniProt O14656); assay: torsin A mutant lysate binding on microarrays – cell lysate, small-molecule microarray, COS7 lysate, 635/667 nm fluorescence, primary screen (AID 1150); conditions: COS7 hTOR1A mutant lysate, 635 nm fluorescence, higher = more signal;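 further: score pools 667 nm emission and signal to noise measuring lysate protein binding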
[10] = test system: Sonic hedgehog protein (Shh); assay: Sonic hedgehog microarray binding compounds – biochemical, small-molecule microarray, 635/667 nm fluorescence, primary screen (AID 1151); conditions: 635 nm fluorescence, higher = more signal;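 further: Shh protein binding to compounds spotted on small-molecule microarray slides; score combines spot fluorescence intensity with signal-to-noise across triplicate slides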
[11] = optical density shifts of acrAB sulA E. coli – strain DRC41, OD650, 48 h, E. coli filamentation inducer project, primary screen (AID 1152); conditions: higher = more signal, called active from +8 up or from −8 down;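 further: E. coli MC1000 strain DRC41 lacking acrAB efflux pump and sulA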
[12] = probe aLefty1 binding on compound microarray – biochemical, small-molecule microarray, 635/667 nm fluorescence, primary screen (AID 1153); conditions: higher = more signal;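 further: score merges spot fluorescence with signal-to-noise ratio from the scanned slide images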
[13] = plasmodial surface anion channel blockers, osmotic lysis – cell-based, P. falciparum Indochina, OD700, 1 h, primary screen (AID 1154); conditions: P. falciparum Indochina infected RBC osmotic lysis, higher = more signal, called active from +8 up or from −8 down
[14] = plasmodial surface anion channel blockers, osmotic lysis – cell-based, P. falciparum Indochina, OD700, 2 h, primary screen (AID 1155);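 further: lysis reports solute entry through the parasite surface anion channel PSAC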; conditions: P. falciparum Indochina infected erythrocytes, higher = more signal, called active from +8 up or from −8 down
[15] = changes in parasitized red cell lysis, either direction – P. falciparum Indochina, OD700, 3 h, PSAC antagonist project, primary screen (AID 1156); conditions: P. falciparum-infected erythrocytes, osmotic lysis, higher = more signal, called active from +8 up or from −8 down
[16] = plasmodial surface anion channel blockers, osmotic lysis – cell-based, P. falciparum Indochina, OD700, 18 h, primary screen (AID 1157); conditions: P. falciparum Indochina infected erythrocytes, osmotic lysis OD700, 18 h; higher = more signal, called active from +8 up or from −8 down
[17] = S6 kinase pathway phospho-S6 level changes – cell-based, A549, cytoblot, luminescence, serum-stimulated, primary screen (AID 1158); conditions: 5 h, higher = more signal;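 further: serum-stimulated A549 lung adenocarcinoma cells; signal is phosphorylated S6 detected by cytoblot immunostaining with HRP secondary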
[18] = target: NADPH oxidase 2 (Homo sapiens) (UniProt P04839); assay: compounds shifting NOX2 Amplex Red fluorescence – cell-based, HEK293-NOX2, PMA-stimulated, NOX inhibitor project, primary screen (AID 1159); conditions: 45 min, higher = more signal, called active from +8 up or from −8 down; further: test concentration not given here
[19] = target: NADPH oxidase 4 (Homo sapiens) (UniProt Q9NPH5); assay: compounds shifting NOX4 Amplex Red fluorescence – cell-based, HEK293-NOX4, tetracycline-induced, NOX inhibitor project, primary screen (AID 1160); conditions: HEK293-NOX4, Amplex Red H2O2 fluorescence, 45 min; higher = more signal, called active from +8 up or from −8 down
[20] = target: NADPH oxidase 5 (Homo sapiens) (UniProt Q96PH1); assay: compounds shifting NOX5 Amplex Red fluorescence – cell-based, HEK293-NOX5, NOX inhibitor project, primary screen (AID 1161); conditions: HEK293-NOX5, ionomycin, 45 min, higher = more signal
NADPH oxidase 5 (Homo sapiens), sequence (Q96PH1 whole entry, looked up): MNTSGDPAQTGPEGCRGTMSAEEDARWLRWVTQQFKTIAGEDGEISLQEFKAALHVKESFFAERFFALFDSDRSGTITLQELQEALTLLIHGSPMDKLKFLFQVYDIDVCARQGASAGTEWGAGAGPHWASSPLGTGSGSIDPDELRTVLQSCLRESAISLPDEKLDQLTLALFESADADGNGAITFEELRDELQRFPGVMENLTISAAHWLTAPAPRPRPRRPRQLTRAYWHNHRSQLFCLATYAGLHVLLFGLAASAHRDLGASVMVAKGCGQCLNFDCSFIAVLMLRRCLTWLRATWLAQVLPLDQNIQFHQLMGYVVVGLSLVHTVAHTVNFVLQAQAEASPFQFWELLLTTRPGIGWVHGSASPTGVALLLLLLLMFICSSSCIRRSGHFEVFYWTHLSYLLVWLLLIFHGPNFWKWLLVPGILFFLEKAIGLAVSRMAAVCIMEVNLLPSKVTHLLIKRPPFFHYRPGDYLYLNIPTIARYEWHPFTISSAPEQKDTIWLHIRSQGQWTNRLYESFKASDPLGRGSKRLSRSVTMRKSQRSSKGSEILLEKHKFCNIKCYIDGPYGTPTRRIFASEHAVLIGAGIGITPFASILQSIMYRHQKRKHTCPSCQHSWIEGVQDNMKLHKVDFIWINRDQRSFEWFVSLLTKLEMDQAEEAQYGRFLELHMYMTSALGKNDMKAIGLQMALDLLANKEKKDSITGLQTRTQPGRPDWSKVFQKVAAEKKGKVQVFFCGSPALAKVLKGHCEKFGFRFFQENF

Streptavidin (Streptomyces avidinii), sequence (P22629 whole entry, looked up): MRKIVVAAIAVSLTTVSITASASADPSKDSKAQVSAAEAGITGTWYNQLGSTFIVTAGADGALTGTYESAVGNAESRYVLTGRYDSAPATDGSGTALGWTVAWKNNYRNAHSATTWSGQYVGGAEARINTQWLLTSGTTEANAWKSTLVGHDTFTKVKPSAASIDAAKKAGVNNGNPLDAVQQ
NADPH oxidase 2 (Homo sapiens), sequence (P04839 whole entry, looked up): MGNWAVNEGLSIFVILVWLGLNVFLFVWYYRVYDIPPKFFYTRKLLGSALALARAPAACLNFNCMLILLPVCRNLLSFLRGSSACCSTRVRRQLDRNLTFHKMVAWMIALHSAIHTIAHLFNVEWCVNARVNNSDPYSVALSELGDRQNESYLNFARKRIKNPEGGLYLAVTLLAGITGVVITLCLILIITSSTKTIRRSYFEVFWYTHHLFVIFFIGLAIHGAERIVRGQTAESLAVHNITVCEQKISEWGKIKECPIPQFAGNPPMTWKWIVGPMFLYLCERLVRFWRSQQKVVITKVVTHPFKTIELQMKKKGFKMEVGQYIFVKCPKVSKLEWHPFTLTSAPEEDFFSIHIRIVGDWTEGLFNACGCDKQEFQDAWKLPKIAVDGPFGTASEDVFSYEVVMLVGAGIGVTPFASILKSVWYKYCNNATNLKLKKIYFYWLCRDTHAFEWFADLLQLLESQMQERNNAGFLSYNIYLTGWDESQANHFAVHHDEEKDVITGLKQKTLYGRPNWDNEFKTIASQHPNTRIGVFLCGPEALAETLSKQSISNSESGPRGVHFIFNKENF
NADPH oxidase 4 (Homo sapiens), sequence (Q9NPH5 whole entry, looked up): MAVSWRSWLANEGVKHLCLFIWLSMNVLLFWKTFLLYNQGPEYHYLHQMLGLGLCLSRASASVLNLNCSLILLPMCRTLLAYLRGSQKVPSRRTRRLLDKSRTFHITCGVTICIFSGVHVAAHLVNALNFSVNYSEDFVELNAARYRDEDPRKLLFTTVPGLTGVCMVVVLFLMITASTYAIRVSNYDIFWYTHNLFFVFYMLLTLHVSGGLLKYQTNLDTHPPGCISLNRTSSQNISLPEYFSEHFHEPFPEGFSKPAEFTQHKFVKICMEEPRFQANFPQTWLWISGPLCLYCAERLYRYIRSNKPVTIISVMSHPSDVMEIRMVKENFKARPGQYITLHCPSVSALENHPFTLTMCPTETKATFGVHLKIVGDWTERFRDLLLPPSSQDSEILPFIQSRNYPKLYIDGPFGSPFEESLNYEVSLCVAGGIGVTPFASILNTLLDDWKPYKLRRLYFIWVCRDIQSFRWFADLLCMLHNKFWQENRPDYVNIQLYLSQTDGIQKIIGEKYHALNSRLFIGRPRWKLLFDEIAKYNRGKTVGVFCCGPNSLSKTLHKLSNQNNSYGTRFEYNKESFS
Torsin-1A (Homo sapiens), sequence (O14656 whole entry, looked up): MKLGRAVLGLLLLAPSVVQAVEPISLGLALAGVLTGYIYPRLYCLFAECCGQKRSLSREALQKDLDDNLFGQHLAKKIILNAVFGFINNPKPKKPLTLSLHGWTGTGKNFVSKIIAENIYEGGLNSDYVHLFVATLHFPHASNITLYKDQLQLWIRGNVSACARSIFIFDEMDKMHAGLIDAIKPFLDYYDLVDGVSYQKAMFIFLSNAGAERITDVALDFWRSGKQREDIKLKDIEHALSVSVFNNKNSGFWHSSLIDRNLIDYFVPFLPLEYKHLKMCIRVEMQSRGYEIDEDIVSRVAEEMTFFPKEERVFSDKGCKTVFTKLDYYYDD

SMILES	composite z-score [1]	z-score [2]	z-score [3]	z-score [4]	z-score [5]	composite z-score [6]	composite z-score [7]	composite z-score (Torsin-1A (Homo sapiens) [8])	composite z-score (Torsin-1A (Homo sapiens) [9])	composite z-score [10]	z-score [11]	composite z-score [12]	z-score [13]	z-score [14]	z-score [15]	z-score [16]	z-score [17]	z-score [18]	z-score [19]	z-score [20]
CN(C)C(=O)[C@@]1(CCC(=O)OC(C)(C)C)N=C(c2ccc(OCCCO)cc2)O[C@H]1c1ccccc1N=[N+]=[N-]	1.46	-1.84 (inactive)	-0.0215 (inactive)	1.31 (inactive)	-1.33 (inactive)	1.6	0.277	1.76	2.25	0.18	0.0366 (inactive)	0.646	32.9 (active)	32.2 (active)	1.78 (inactive)	3.02 (inactive)	-0.192	-3.57 (inactive)	0.0136 (inactive)	-1.97
O=C(CS)NCCCCCNC(=O)[C@@H]1C[C@@H]2C(=O)N3CCC[C@H]3C(=O)N2[C@@H]1c1ccc(O)cc1	0.257	-0.237 (inactive)	-0.78 (inactive)	-0.13 (inactive)	-0.862 (inactive)	-0.23	-0.0313	0.99	1.24	0.837	-0.391 (inactive)	0.109	2.25 (inactive)	0.508 (inactive)	-2.66 (inactive)	0.251 (inactive)	-0.244	0.927 (inactive)	0.313 (inactive)	-0.651
COCCCNC(=O)[C@]1(CCS(=O)(=O)c2ccccc2)N=C(c2ccc(OCCCO)cc2)O[C@@H]1c1ccccc1	0.118	-1.63 (inactive)	-0.812 (inactive)	0.638 (inactive)	-1.33 (inactive)	1.43	0.371	0.972	1.33	0.306	0.664 (inactive)	1.12	26 (active)	9.64 (active)	2.14 (inactive)	1.82 (inactive)	-0.108	-0.0777 (inactive)	1.72 (inactive)	0.88
COCCCNC(=O)[C@]1(Cc2ccccc2)N=C(c2ccc(OCCCO)cc2)O[C@@H]1c1ccccc1N=[N+]=[N-]	1.1	-5.91 (inactive)	-1.57 (inactive)	0.101 (inactive)	-0.844 (inactive)	0.607	-0.0136	1.04	1.04	-0.46	1.1 (inactive)	0.334	31.9 (active)	27.3 (active)	2.49 (inactive)	2.24 (inactive)	1.44	-5.51 (inactive)	-2.84 (inactive)	-2.21
O=C(N1CCOCC1)[C@@]1(CCS(=O)(=O)c2ccccc2)COC(c2ccc(OCCCO)cc2)=N1	-0.102	-0.963 (inactive)	0.585 (inactive)	0.148 (inactive)	1.58 (inactive)	-0.411	-0.374	0.385	0.65	-0.784	1.04 (inactive)	-0.356	23.8 (active)	9.6 (active)	1.75 (inactive)	1.3 (inactive)	-0.713	-1.79 (inactive)	0.44 (inactive)	-0.597
COc1ccc([Si](C)(C)[C@@H]2[C@@H](CC(=O)N3Cc4ccccc4C[C@H]3CO)O[C@]3(C(=O)N(Cc4cccc(N5CCCCC5=O)c4)c4ccccc43)[C@H]2C)cc1	0.41	-3.71 (inactive)	0.723 (inactive)	1.88 (inactive)	-0.136 (inactive)	0.287	0.17	0.652	0.101	1.76	-0.261 (inactive)	-0.147	4.07 (inactive)	1.27 (inactive)	1.64 (inactive)	0.867 (inactive)	0.297	-1.63 (inactive)	0.265 (inactive)	0.805
CCCC=C(CCC)[C@@H](NS(=O)(=O)CC)c1ccccc1	0.356	-2.11 (inactive)	0.932 (inactive)	0.59 (inactive)	1.16 (inactive)	1.08	0.279	0.252	0.0756	-0.324	-1.84 (inactive)	0.443	0.19 (inactive)	-0.0273 (inactive)	-1.28 (inactive)	0.716 (inactive)	-0.259	-1.32 (inactive)	-2.4 (inactive)	2.02
CCOc1cc(C(O)C2C=CC3C(=O)NC(=O)C3N2Nc2ccccn2)ccc1O (stereo not given)	0.342	0.961 (inactive)	0.543 (inactive)	-0.333 (inactive)	0.153 (inactive)	0.171	-0.158	-0.0106	0.12	-0.476	-1.17 (inactive)	0.0253	-0.251 (inactive)	0.519 (inactive)	-0.195 (inactive)	0.828 (inactive)	-1.27	-1.35 (inactive)	-3.69 (inactive)	-1.57
OCc1ccc(-c2cc[n+](Cc3cccc(OC(F)(F)F)c3)cc2)cc1	0.252	-1.64 (inactive)	-0.473 (inactive)	-0.374 (inactive)	-0.119 (inactive)	1.24	-0.0221	1.18	1.12	1.98	0.0027 (inactive)	0.423	0.51 (inactive)	0.409 (inactive)	-0.445 (inactive)	-0.0616 (inactive)	-0.104	-0.316 (inactive)	-0.0783 (inactive)	-3.79
COC(=O)c1ccc(OC)c(/C=C\CC(CCc2ccccc2)OC(=O)c2ccncc2)c1 (stereo not given)	-0.272	-1.66 (inactive)	1.02 (inactive)	1.75 (inactive)	0.455 (inactive)	0.925	-0.404	0.175	0.092	1.25	-0.295 (inactive)	-0.251	17.9 (active)	3.19 (inactive)	0.533 (inactive)	0.672 (inactive)	-0.224	-0.392 (inactive)	0.67 (inactive)	-0.11
CC(C)CNC(=O)[C@@]1(c2ccc([N+](=O)[O-])cc2)CC(=O)N(C(C)C)[C@@H]1c1ccc(CO)cc1	-0.618	-4.3 (inactive)	-1.28 (inactive)	-1.06 (inactive)	0.107 (inactive)	-1.19	-0.233	-0.486	-1.29	0.225	1.27 (inactive)	-0.0547	0.224 (inactive)	-0.227 (inactive)	-1.64 (inactive)	-0.533 (inactive)	0.557	-0.145 (inactive)	-0.423 (inactive)	-1.44
Cc1ccc(S[C@]2(C(=O)O)CC(=O)N(Cc3ccccc3C(F)(F)F)[C@@H]2c2ccc(CO)cc2)cc1	-0.297	0.455 (inactive)	0.231 (inactive)	0.0279 (inactive)	-0.369 (inactive)	-0.655	-0.113	0.0183	1.46	-1.1	0.281 (inactive)	-0.109	4.63 (inactive)	0.388 (inactive)	0.0934 (inactive)	0.231 (inactive)	-0.854	0.375 (inactive)	0.152 (inactive)	0.476
CCCNC(=O)[C@@H]1c2ccccc2C(=O)N(CC23CC4CC(CC(C4)C2)C3)[C@H]1c1ccc(CO)cc1	0.435	-4.68 (inactive)	-0.929 (inactive)	0.764 (inactive)	-0.517 (inactive)	0.673	-0.118	0.92	-0.0207	1.05	-0.59 (inactive)	0.376	2.45 (inactive)	0.79 (inactive)	1.88 (inactive)	0.276 (inactive)	0.171	0.717 (inactive)	-1.2 (inactive)	-2.76
NC(=O)[C@@H]1[C@H]2C(=O)O[C@H](c3ccccc3)[C@H](c3ccccc3)N2[C@H](c2ccccc2OCCO)[C@@]12C(=O)Nc1ccc(C#CCCO)cc12	-0.335	-3.21 (inactive)	-0.663 (inactive)	0.299 (inactive)	-0.445 (inactive)	0.837	-0.0407	-0.969	0.115	-0.116	1.41 (inactive)	-0.0464	14.3 (active)	0.966 (inactive)	-2.23 (inactive)	-1.18 (inactive)	1.02	2.03 (inactive)	1.18 (inactive)	1.02
C=CCOc1ccc([C@@H]2CC=C(C(=O)OCC)[C@H](c3cccc(Br)c3)N2S(=O)(=O)c2ccc(C)cc2)cc1	0.141	-4.43 (inactive)	0.681 (inactive)	-0.424 (inactive)	0.165 (inactive)	0.414	-0.0831	0.0699	0.307	0.0537	0.251 (inactive)	-0.012	0.652 (inactive)	-0.384 (inactive)	-0.864 (inactive)	-2.24 (inactive)	1.11	0.629 (inactive)	0.399 (inactive)	-0.0171
COCCOC(=O)N1C(=O)[C@@]2(c3cc(C#CCNC(N)=O)ccc31)[C@H](c1ccc(OCCO)cc1)N1[C@H](c3ccccc3)[C@H](c3ccccc3)OC(=O)[C@H]1[C@@H]2C(=O)N1CCN(c2ncccn2)CC1	0.333	0.0075 (inactive)	0.443 (inactive)	0.212 (inactive)	0.675 (inactive)	0.651	-0.024	0.833	0.581	0.983	-0.283 (inactive)	0.209	4.15 (inactive)	1.81 (inactive)	0.428 (inactive)	1.05 (inactive)	0.537	2.29 (inactive)	0.937 (inactive)	0.877
